Test results published in the supplement of paper PMC4466140.

Assays:
Experiment in all cases: SPOT peptide array binding signal intensity (averaged, normalized) (arbitrary units (background-subtracted, floor 0; scale differs between SH3 domains)); higher = stronger binding of the SH3 domain to the peptide
AgAbp1 = molecular target: AgAbp1
Method in brief: (§1)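 Peptides were synthetic 15-mers on cellulose membranes, with every cysteine replaced by serine. They were incubated overnight at 4°C with GST-SH3 domains from four yeast species at 10 μg/ml in TBS-based blocking buffer. Binding signal, the replicate-averaged normalized and background-subtracted spot intensity, is in arbitrary units that differ between domains.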

AgBbc1 = molecular target: AgBbc1
Method in brief: as §1

AgBem1-D1 = molecular target: AgBem1-D1
Method in brief: as §1

AgBzz1-D1 = molecular target: AgBzz1-D1
Method in brief: as §1

AgBzz1-D2 = molecular target: AgBzz1-D2
Method in brief: as §1

AgCyk3 = molecular target: AgCyk3
Method in brief: as §1

AgFus1 = molecular target: AgFus1
Method in brief: as §1

AgHof1 = molecular target: AgHof1
Method in brief: as §1

AgHse1 = molecular target: AgHse1
Method in brief: as §1

AgLsb1 = molecular target: AgLsb1
Method in brief: as §1

AgLsb4 = molecular target: AgLsb4
Method in brief: as §1

AgMyo5 = molecular target: AgMyo5
Method in brief: as §1

AgNbp2 = molecular target: AgNbp2
Method in brief: as §1

AgRvs167 = molecular target: AgRvs167
Method in brief: as §1

AgSho1 = molecular target: AgSho1
Method in brief: as §1

AgSla1-D1-D2 = molecular target: AgSla1-D1-D2
Method in brief: as §1

AgSla1-D3 = molecular target: AgSla1-D3
Method in brief: as §1

CaAbp1-D1 = molecular target: CaAbp1-D1
Method in brief: as §1

CaAbp1-D2 = molecular target: CaAbp1-D2
Method in brief: as §1

CaBbc1 = molecular target: CaBbc1
Method in brief: as §1

CaBem1-D1 = molecular target: CaBem1-D1
Method in brief: as §1

CaBzz1-D1 = molecular target: CaBzz1-D1
Method in brief: as §1

CaBzz1-D2 = molecular target: CaBzz1-D2
Method in brief: as §1

CaCyk3 = molecular target: CaCyk3
Method in brief: as §1

CaFus1 = molecular target: CaFus1
Method in brief: as §1

CaHof1 = molecular target: CaHof1
Method in brief: as §1

CaHse1 = molecular target: CaHse1
Method in brief: as §1

CaLsb1 = molecular target: CaLsb1
Method in brief: as §1

CaLsb4 = molecular target: CaLsb4
Method in brief: as §1

CaMyo5 = molecular target: CaMyo5
Method in brief: as §1

CaNbp2 = molecular target: CaNbp2
Method in brief: as §1

CaRvs167 = molecular target: CaRvs167
Method in brief: as §1

CaRvs167-3 = molecular target: CaRvs167-3
Method in brief: as §1

CaSho1 = molecular target: CaSho1
Method in brief: as §1

CaSla1-D1-D2 = molecular target: CaSla1-D1-D2
Method in brief: as §1

CaSla1-D3 = molecular target: CaSla1-D3
Method in brief: as §1

ScAbp1 = molecular target: ScAbp1
Method in brief: as §1

ScBbc1 = molecular target: ScBbc1
Method in brief: as §1

ScBem1-D1 = molecular target: ScBem1-D1
Method in brief: as §1

ScBzz1-D1 = molecular target: ScBzz1-D1
Method in brief: as §1

ScBzz1-D2 = molecular target: ScBzz1-D2
Method in brief: as §1

ScCyk3 = molecular target: ScCyk3
Method in brief: as §1

ScFus1 = molecular target: ScFus1
Method in brief: as §1

ScHof1 = molecular target: ScHof1
Method in brief: as §1

ScHse1 = molecular target: ScHse1
Method in brief: as §1

ScLsb1 = molecular target: ScLsb1
Method in brief: as §1

ScLsb2 = molecular target: ScLsb2
Method in brief: as §1

ScLsb3 = molecular target: ScLsb3
Method in brief: as §1

ScLsb4 = molecular target: ScLsb4
Method in brief: as §1

ScMyo3 = molecular target: ScMyo3
Method in brief: as §1

ScMyo5 = molecular target: ScMyo5
Method in brief: as §1

ScNbp2 = molecular target: ScNbp2
Method in brief: as §1

ScPex13 = molecular target: ScPex13
Method in brief: as §1

ScRvs167 = molecular target: ScRvs167
Method in brief: as §1

ScSho1 = molecular target: ScSho1
Method in brief: as §1

ScSla1-D1-D2 = molecular target: ScSla1-D1-D2
Method in brief: as §1

ScSla1-D3 = molecular target: ScSla1-D3
Method in brief: as §1

SpAbp1-D1 = molecular target: SpAbp1-D1
Method in brief: as §1

SpBbc1 = molecular target: SpBbc1
Method in brief: as §1

SpBzz1-D1 = molecular target: SpBzz1-D1
Method in brief: as §1

SpBzz1-D2 = molecular target: SpBzz1-D2
Method in brief: as §1

SpCyk3 = molecular target: SpCyk3
Method in brief: as §1

SpHof1 = molecular target: SpHof1
Method in brief: as §1

SpHof1-2 = molecular target: SpHof1-2
Method in brief: as §1

SpHof1-3 = molecular target: SpHof1-3
Method in brief: as §1

SpHse1 = molecular target: SpHse1
Method in brief: as §1

SpLsb1 = molecular target: SpLsb1
Method in brief: as §1

SpLsb4 = molecular target: SpLsb4
Method in brief: as §1

SpMyo1 = molecular target: SpMyo1
Method in brief: as §1

SpNbp2 = molecular target: SpNbp2
Method in brief: as §1

SpPex13 = molecular target: SpPex13
Method in brief: as §1

SpRvs167 = molecular target: SpRvs167
Method in brief: as §1

SpSla1-D1-D2 = molecular target: SpSla1-D1-D2
Method in brief: as §1

SpSla1-D3 = molecular target: SpSla1-D3
Method in brief: as §1

GERSRPLVISILSSA
SPOT peptide array binding signal intensity (AgAbp1): ≤ 0
SPOT peptide array binding signal intensity (AgBbc1): 14.8
SPOT peptide array binding signal intensity (AgBem1-D1): 73
SPOT peptide array binding signal intensity (AgBzz1-D1): 90
SPOT peptide array binding signal intensity (AgBzz1-D2): 106
SPOT peptide array binding signal intensity (AgCyk3): 14
SPOT peptide array binding signal intensity (AgFus1): 1940
SPOT peptide array binding signal intensity (AgHof1): 14.8
SPOT peptide array binding signal intensity (AgHse1): 106
SPOT peptide array binding signal intensity (AgLsb1): ≤ 0
SPOT peptide array binding signal intensity (AgLsb4): 262
SPOT peptide array binding signal intensity (AgMyo5): ≤ 0
SPOT peptide array binding signal intensity (AgNbp2): 25
SPOT peptide array binding signal intensity (AgRvs167): 3.67
SPOT peptide array binding signal intensity (AgSho1): 120
SPOT peptide array binding signal intensity (AgSla1-D1-D2): 11
SPOT peptide array binding signal intensity (AgSla1-D3): 5
SPOT peptide array binding signal intensity (CaAbp1-D1): 43
SPOT peptide array binding signal intensity (CaAbp1-D2): 2
SPOT peptide array binding signal intensity (CaBbc1): 55.2
SPOT peptide array binding signal intensity (CaBem1-D1): 28.5
SPOT peptide array binding signal intensity (CaBzz1-D1): 268
SPOT peptide array binding signal intensity (CaBzz1-D2): 175
SPOT peptide array binding signal intensity (CaCyk3): 37
SPOT peptide array binding signal intensity (CaFus1): 3880
SPOT peptide array binding signal intensity (CaHof1): ≤ 0
SPOT peptide array binding signal intensity (CaHse1): 10.5
SPOT peptide array binding signal intensity (CaLsb1): 0.5
SPOT peptide array binding signal intensity (CaLsb4): ≤ 0
SPOT peptide array binding signal intensity (CaMyo5): 24
SPOT peptide array binding signal intensity (CaNbp2): 171
SPOT peptide array binding signal intensity (CaRvs167): 45.8
SPOT peptide array binding signal intensity (CaRvs167-3): 538
SPOT peptide array binding signal intensity (CaSho1): 497
SPOT peptide array binding signal intensity (CaSla1-D1-D2): 11
SPOT peptide array binding signal intensity (CaSla1-D3): 170
SPOT peptide array binding signal intensity (ScAbp1): 3
SPOT peptide array binding signal intensity (ScBbc1): 4
SPOT peptide array binding signal intensity (ScBem1-D1): 9
SPOT peptide array binding signal intensity (ScBzz1-D1): 97
SPOT peptide array binding signal intensity (ScBzz1-D2): 619
SPOT peptide array binding signal intensity (ScCyk3): 121
SPOT peptide array binding signal intensity (ScFus1): 3300
SPOT peptide array binding signal intensity (ScHof1): ≤ 0
SPOT peptide array binding signal intensity (ScHse1): 500
SPOT peptide array binding signal intensity (ScLsb1): ≤ 0
SPOT peptide array binding signal intensity (ScLsb2): ≤ 0
SPOT peptide array binding signal intensity (ScLsb3): 6.5
SPOT peptide array binding signal intensity (ScLsb4): 7
SPOT peptide array binding signal intensity (ScMyo3): ≤ 0
SPOT peptide array binding signal intensity (ScMyo5): 1
SPOT peptide array binding signal intensity (ScNbp2): 71.5
SPOT peptide array binding signal intensity (ScPex13): 19.8
SPOT peptide array binding signal intensity (ScRvs167): 6
SPOT peptide array binding signal intensity (ScSho1): 910
SPOT peptide array binding signal intensity (ScSla1-D1-D2): 8
SPOT peptide array binding signal intensity (ScSla1-D3): 22
SPOT peptide array binding signal intensity (SpAbp1-D1): ≤ 0
SPOT peptide array binding signal intensity (SpBbc1): 18
SPOT peptide array binding signal intensity (SpBzz1-D1): 314
SPOT peptide array binding signal intensity (SpBzz1-D2): 0.75
SPOT peptide array binding signal intensity (SpCyk3): 26.5
SPOT peptide array binding signal intensity (SpHof1): 146
SPOT peptide array binding signal intensity (SpHof1-2): 12.2
SPOT peptide array binding signal intensity (SpHof1-3): 113
SPOT peptide array binding signal intensity (SpHse1): 482
SPOT peptide array binding signal intensity (SpLsb1): ≤ 0
SPOT peptide array binding signal intensity (SpLsb4): 9
SPOT peptide array binding signal intensity (SpMyo1): 6
SPOT peptide array binding signal intensity (SpNbp2): 146
SPOT peptide array binding signal intensity (SpPex13): 28
SPOT peptide array binding signal intensity (SpRvs167): 0.333
SPOT peptide array binding signal intensity (SpSla1-D1-D2): ≤ 0
SPOT peptide array binding signal intensity (SpSla1-D3): 11
